What all share (experiment): DAPPL (digital affinity profiling via proximity ligation, sequencing); 10 mM Tris-HCl pH 7.5, 50 mM NaCl, 1 mM DTT, 4% glycerol, room temperature, 30 min; GST-TFs on glutathione beads, 16-mer random dsDNA library, 0.1% formaldehyde crosslink after washing; high values mean tight binding
In one test the target is T1, FLI1 (Homo sapiens, UniProt Q01543 1-452).
T1 sequence: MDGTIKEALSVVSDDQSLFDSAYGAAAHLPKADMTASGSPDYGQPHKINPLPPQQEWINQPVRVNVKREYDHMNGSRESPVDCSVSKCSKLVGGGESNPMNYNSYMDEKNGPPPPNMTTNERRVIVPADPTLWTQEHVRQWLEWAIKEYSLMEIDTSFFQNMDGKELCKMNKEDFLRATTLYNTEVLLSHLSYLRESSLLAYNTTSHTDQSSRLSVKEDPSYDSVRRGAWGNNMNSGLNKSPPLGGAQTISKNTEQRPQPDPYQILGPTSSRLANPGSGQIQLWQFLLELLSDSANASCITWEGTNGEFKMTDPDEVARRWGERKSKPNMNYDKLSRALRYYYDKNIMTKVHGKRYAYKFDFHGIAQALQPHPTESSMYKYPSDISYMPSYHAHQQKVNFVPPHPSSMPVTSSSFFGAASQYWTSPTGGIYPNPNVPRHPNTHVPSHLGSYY
The following applies: protein: recombinant; tags: N-terminal GST; dsDNA, one strand shown. In short, it runs like this:
(§1)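 In yeast, human transcription factors were expressed with a GST fusion, then pulled down on glutathione beads and given DNA barcodes. Pooled with a tag-only sample, they were exposed to 200 nmole of a 16-mer random double-stranded DNA library (Tris/NaCl/DTT/glycerol buffer, room temperature, 30 min), washed, crosslinked with 0.1% formaldehyde, proximity-ligated using BsaI/T4 ligase for 1 h at 37 °C, PCR-amplified and read on an Illumina NextSeq500. Each hexamer's frequency of reads for a factor, divided by the matching frequency for the tag-only sample, gives the binding signal.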

A further test concerns the target T2, ELK1 (Homo sapiens, UniProt P19419 1-428).
T2 sequence: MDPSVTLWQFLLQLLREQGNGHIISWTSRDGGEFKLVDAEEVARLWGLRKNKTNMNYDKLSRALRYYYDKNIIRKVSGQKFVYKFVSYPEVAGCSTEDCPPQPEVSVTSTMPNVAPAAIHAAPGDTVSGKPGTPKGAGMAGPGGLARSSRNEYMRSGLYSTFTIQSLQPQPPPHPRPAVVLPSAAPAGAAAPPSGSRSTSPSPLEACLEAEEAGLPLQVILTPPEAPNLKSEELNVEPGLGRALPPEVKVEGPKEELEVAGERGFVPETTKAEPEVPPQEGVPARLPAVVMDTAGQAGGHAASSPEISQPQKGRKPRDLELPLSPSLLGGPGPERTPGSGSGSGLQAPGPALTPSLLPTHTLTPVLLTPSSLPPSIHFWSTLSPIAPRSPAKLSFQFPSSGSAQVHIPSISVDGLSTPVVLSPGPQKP
The following applies: protein: recombinant; tags: N-terminal GST; dsDNA, one strand shown. A digest of the protocol:
as §1

The next test has as its target T3, GABPA (Homo sapiens, UniProt Q06546 1-454).
T3 sequence: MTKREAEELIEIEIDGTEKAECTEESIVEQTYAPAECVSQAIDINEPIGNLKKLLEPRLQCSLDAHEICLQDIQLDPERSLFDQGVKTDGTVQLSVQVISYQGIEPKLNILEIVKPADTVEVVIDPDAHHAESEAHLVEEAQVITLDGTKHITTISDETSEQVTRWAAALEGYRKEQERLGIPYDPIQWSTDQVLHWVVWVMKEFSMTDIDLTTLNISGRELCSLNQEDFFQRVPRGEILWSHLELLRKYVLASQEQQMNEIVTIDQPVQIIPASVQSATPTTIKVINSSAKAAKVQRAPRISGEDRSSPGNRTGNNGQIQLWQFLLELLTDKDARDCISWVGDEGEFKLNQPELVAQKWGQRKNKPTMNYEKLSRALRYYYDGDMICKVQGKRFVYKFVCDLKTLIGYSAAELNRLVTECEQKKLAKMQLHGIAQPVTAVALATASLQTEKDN
The following applies: protein: recombinant; tags: N-terminal GST; dsDNA, one strand shown. In short, it runs like this: as §1

The target of the next test is T4, ERG (Homo sapiens, UniProt P11308 1-479).
T4 sequence: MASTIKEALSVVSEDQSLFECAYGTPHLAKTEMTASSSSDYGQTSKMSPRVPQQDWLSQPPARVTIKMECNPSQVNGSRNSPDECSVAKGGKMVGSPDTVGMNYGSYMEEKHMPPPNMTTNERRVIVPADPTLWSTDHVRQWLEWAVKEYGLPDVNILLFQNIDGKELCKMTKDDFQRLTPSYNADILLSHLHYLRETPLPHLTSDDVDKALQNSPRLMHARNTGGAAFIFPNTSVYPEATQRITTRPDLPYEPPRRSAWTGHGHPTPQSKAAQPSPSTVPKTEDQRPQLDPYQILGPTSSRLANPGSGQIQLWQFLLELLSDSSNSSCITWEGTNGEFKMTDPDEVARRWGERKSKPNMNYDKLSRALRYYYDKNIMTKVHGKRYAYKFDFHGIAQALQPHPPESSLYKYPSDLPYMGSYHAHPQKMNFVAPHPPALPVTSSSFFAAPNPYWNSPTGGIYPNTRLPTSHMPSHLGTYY
The following applies: protein: recombinant; tags: N-terminal GST; dsDNA, one strand shown. In short, it runs like this:
as §1

A further test has as its target ELF1 (Homo sapiens, UniProt P32519 1-619). The following applies: protein: recombinant; tags: N-terminal GST; dsDNA, one strand shown. In short, it runs like this:
as §1

The next test concerns the target T5, EHF (Homo sapiens, UniProt Q9NZC4 1-300).
T5 sequence: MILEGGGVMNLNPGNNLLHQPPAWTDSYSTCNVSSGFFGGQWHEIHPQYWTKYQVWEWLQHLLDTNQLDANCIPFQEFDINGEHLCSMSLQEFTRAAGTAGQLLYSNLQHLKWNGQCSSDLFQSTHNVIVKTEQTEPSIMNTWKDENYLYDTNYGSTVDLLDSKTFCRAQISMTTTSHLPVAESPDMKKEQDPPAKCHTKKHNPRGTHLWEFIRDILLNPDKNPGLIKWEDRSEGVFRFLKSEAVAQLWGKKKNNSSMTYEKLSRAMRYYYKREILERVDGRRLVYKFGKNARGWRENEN
The following applies: protein: recombinant; tags: N-terminal GST; dsDNA, one strand shown. A digest of the protocol: as §1

In the next test the target is SPI1 (Homo sapiens, UniProt P17947 1-270). The following applies: protein: recombinant; tags: N-terminal GST; dsDNA, one strand shown. In short, it runs like this:
as §1

The next test deals with SPIB (Homo sapiens, UniProt Q01892 1-262). The following applies: protein: recombinant; tags: N-terminal GST; dsDNA, one strand shown. A digest of the protocol:
as §1

In the next test the target is T6, FEV (Homo sapiens, UniProt Q99581 1-238).
T6 sequence: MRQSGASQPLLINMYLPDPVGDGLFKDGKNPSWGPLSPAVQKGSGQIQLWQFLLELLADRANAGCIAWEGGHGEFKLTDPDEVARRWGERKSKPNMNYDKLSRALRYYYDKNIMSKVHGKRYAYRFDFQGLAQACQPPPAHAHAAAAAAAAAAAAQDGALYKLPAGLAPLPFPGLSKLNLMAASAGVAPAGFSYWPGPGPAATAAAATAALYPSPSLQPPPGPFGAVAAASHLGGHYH
The following applies: protein: recombinant; tags: N-terminal GST; dsDNA, one strand shown. A digest of the protocol: as §1

For another test, the target named is ETV5 (Homo sapiens, UniProt P41161 1-510). The following applies: protein: recombinant; tags: N-terminal GST; dsDNA, one strand shown. In short, it runs like this: as §1
The target in another test is HSF1 (Homo sapiens, UniProt Q00613 1-529). The following applies: protein: recombinant; tags: N-terminal GST; chain copies: 3; dsDNA, one strand shown. A digest of the protocol:
as §1

The next test deals with T7, SPIC (Homo sapiens, UniProt Q8N5J4 1-248).
T7 sequence: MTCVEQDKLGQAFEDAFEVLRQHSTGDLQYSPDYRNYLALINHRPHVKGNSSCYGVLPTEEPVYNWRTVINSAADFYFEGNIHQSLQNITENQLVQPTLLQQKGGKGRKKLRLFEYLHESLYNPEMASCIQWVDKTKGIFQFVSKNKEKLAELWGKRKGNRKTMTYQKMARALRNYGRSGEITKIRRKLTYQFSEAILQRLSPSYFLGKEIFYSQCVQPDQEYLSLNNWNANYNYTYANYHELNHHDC
The following applies: protein: recombinant; tags: N-terminal GST; dsDNA, one strand shown. A digest of the protocol:
as §1

The next test has as its target ELF4 (Homo sapiens, UniProt Q99607 1-663). The following applies: protein: recombinant; tags: N-terminal GST; dsDNA, one strand shown. In short, it runs like this: as §1
In a further test the target is T8, ELK4 (Homo sapiens, UniProt P28324-2 1-405).
T8 sequence: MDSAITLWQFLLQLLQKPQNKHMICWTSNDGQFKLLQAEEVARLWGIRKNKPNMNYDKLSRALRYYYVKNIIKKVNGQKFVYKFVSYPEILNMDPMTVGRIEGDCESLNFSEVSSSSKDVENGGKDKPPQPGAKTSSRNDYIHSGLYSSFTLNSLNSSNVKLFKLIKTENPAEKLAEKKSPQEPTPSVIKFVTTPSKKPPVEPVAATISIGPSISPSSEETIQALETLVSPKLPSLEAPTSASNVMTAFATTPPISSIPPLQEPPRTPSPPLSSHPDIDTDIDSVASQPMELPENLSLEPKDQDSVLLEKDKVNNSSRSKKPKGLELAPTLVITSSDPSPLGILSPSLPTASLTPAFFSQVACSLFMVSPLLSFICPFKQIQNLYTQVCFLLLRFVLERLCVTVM
The following applies: protein: recombinant; tags: N-terminal GST; dsDNA, one strand shown. A digest of the protocol: as §1

The next test addresses T9, ETV2 (Homo sapiens, UniProt O00321 1-342).
T9 sequence: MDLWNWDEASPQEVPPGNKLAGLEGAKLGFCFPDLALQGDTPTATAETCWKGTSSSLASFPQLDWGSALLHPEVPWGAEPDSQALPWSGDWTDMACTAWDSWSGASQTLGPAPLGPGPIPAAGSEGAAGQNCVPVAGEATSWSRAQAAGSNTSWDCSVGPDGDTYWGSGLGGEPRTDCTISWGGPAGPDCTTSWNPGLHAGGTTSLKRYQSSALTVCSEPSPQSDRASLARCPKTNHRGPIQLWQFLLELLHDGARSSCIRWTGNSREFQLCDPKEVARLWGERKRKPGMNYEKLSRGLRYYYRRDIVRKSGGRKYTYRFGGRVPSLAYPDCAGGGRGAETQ
The following applies: protein: recombinant; tags: N-terminal GST; dsDNA, one strand shown. In short, it runs like this:
as §1

In a further test the target is T10, ELF3 (Homo sapiens, UniProt P78545 1-371).
T10 sequence: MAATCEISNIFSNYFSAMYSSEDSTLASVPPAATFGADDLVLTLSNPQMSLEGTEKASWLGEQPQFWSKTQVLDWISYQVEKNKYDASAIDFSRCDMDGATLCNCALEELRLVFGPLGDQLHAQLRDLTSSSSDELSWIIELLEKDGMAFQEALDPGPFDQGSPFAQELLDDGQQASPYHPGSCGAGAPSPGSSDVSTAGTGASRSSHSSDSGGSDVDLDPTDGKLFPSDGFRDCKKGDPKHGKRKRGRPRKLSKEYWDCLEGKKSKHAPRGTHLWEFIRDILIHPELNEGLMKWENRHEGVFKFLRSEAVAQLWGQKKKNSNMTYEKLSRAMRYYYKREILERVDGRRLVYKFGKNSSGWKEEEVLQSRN
The following applies: protein: recombinant; tags: N-terminal GST; dsDNA, one strand shown. In short, it runs like this:
as §1

The target of a further test is CRX (Homo sapiens, UniProt O43186 1-299). The following applies: protein: recombinant; tags: N-terminal GST; dsDNA, one strand shown. In short, it runs like this:
as §1

The target of a further test is ETV1 (Homo sapiens, UniProt P50549 1-477). The following applies: protein: recombinant; tags: N-terminal GST; dsDNA, one strand shown. A digest of the protocol:
as §1

Chain of HSF1 (Q00613 whole entry): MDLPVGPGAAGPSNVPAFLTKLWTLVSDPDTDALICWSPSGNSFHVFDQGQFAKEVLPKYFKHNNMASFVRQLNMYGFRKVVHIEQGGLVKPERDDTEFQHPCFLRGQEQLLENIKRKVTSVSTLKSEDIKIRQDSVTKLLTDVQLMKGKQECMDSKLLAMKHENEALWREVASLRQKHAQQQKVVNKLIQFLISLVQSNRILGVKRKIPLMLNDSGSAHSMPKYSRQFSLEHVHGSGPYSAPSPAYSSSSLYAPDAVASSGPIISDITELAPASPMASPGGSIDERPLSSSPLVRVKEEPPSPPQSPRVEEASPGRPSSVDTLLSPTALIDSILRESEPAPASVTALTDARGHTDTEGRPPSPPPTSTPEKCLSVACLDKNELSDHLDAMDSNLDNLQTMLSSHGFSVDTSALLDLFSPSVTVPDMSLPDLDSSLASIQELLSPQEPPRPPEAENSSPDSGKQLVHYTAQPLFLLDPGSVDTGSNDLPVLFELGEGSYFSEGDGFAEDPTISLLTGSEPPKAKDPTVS
Chain of ETV5 (P41161 whole entry): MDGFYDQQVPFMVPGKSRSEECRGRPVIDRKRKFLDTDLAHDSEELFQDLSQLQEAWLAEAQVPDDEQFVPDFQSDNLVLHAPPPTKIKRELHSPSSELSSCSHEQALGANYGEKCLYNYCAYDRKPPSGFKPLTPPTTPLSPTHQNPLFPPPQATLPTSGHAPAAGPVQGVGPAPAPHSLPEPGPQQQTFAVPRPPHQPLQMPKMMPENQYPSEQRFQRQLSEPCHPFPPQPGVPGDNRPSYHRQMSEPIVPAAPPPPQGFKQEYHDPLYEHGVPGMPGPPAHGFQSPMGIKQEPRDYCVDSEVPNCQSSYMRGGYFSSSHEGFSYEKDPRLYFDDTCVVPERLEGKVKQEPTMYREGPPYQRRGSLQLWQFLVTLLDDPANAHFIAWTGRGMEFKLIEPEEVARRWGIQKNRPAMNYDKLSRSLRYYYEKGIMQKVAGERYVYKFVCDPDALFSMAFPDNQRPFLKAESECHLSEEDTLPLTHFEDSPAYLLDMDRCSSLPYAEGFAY
Chain of CRX (O43186 whole entry): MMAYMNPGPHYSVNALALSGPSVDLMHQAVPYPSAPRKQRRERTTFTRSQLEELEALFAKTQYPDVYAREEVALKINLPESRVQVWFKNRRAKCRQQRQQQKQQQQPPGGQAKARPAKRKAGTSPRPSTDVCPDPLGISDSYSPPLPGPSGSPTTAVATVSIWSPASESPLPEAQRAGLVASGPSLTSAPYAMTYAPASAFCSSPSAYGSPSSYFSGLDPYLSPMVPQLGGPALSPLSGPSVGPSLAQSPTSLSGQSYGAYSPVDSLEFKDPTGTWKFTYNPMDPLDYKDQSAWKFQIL
Chain of SPIB (Q01892 whole entry): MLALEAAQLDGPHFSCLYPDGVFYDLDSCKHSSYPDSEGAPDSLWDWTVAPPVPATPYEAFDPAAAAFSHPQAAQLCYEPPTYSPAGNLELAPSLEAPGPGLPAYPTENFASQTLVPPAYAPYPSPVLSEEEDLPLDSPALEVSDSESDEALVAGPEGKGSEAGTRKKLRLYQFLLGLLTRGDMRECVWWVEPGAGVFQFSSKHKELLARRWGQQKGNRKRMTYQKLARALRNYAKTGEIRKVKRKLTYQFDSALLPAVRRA
Chain of ETV1 (P50549 whole entry): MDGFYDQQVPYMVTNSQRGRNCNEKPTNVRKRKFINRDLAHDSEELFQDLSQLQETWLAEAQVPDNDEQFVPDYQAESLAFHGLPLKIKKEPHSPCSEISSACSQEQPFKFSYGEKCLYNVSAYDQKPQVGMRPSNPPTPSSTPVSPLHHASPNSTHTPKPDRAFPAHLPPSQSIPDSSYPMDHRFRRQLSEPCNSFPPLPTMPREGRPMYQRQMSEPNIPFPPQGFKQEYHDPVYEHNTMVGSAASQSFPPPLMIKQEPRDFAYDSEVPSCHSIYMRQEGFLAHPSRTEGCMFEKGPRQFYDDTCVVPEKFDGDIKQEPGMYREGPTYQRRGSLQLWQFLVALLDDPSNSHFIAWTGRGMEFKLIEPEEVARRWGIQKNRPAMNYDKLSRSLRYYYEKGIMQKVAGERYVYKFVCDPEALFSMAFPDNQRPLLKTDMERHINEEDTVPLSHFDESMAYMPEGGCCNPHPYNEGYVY
Chain of ELF1 (P32519 whole entry): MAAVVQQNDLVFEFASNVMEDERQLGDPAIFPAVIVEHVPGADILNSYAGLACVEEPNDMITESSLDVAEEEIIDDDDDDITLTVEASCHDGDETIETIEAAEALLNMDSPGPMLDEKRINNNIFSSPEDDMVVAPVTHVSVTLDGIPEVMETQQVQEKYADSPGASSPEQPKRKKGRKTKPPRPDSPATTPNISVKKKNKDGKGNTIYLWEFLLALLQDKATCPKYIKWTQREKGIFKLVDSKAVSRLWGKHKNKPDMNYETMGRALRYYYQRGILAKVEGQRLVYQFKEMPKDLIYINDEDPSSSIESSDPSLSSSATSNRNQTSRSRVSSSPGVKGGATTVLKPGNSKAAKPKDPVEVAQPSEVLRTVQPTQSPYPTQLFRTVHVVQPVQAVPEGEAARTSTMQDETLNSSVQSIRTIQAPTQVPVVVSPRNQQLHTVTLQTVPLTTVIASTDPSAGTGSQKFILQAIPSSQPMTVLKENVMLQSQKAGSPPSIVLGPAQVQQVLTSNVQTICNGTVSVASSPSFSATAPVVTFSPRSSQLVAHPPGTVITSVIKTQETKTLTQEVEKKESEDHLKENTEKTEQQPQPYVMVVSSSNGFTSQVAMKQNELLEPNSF
Chain of ELF4 (Q99607 whole entry): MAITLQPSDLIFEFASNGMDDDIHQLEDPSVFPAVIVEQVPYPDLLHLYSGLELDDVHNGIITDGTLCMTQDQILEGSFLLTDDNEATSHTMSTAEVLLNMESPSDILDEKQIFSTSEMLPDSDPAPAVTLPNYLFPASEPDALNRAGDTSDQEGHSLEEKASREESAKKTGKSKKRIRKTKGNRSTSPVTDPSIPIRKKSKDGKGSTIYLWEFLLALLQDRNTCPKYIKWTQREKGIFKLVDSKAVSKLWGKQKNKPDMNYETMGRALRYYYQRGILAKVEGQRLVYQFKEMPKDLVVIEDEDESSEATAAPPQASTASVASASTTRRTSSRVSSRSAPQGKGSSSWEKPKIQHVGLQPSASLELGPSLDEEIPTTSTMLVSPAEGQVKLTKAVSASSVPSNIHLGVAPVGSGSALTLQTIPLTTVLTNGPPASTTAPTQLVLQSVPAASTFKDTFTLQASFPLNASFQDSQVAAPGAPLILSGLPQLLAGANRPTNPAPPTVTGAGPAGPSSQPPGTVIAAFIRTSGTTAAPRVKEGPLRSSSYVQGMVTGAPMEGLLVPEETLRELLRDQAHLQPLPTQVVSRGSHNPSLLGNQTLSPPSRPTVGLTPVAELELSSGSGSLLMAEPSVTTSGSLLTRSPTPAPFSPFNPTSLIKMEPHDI

Consider GCTGAA, for which the binding signal with FLI1 was 1.14 fold enrichment (6-mer frequency, TF over GST control); with ELK1, 1.09 fold enrichment (6-mer frequency, TF over GST control); in the test with GABPA, 1.14 fold enrichment (6-mer frequency, TF over GST control); in the test with ERG, 1.03 fold enrichment (6-mer frequency, TF over GST control); with ELF1, 1.16 fold enrichment (6-mer frequency, TF over GST control); with EHF, 1.1 fold enrichment (6-mer frequency, TF over GST control). Moreover, the binding signal is 1.06 fold enrichment (6-mer frequency, TF over GST control) in the test with SPI1; 1.11 fold enrichment (6-mer frequency, TF over GST control) with SPIB; 1.03 fold enrichment (6-mer frequency, TF over GST control) in the test with FEV; 1.16 fold enrichment (6-mer frequency, TF over GST control) with ETV5; 1.04 fold enrichment (6-mer frequency, TF over GST control) in the test with HSF1; 1.31 fold enrichment (6-mer frequency, TF over GST control) with SPIC. Also, the binding signal was 1.1 fold enrichment (6-mer frequency, TF over GST control) with ELF4; 1.23 fold enrichment (6-mer frequency, TF over GST control) with ELK4; 1.21 fold enrichment (6-mer frequency, TF over GST control) with ETV2; 1.18 fold enrichment (6-mer frequency, TF over GST control) in the test with ELF3; 1.05 fold enrichment (6-mer frequency, TF over GST control) with CRX; 1.05 fold enrichment (6-mer frequency, TF over GST control) with ETV1.

For the origin of these results see article PMC7862700, “An all-to-all approach to the identification of sequence-specific readers for epigenetic DNA modifications on cytosine”.
